Among the data in PubChem BioAssay (NCATS) are Potency, outcome and activity change, negative = inhibition values, retold here.

Inconclusive results are not listed. Activity calls are given as the source filed them. Unless noted, the call rests on the fitted dose curve; in most records, active means well fitted curve in the direction sought with a large enough effect; inconclusive means small, poorly fitted or top-dose-only effect, or another doubt; inactive means no such curve, though single readings can be large; an effect the other way counts as inactive or inconclusive. Starred links: 1 amine or outer side, 2 acyl side, 3 side chain; linkers in the order of their positions; H or OH if unused. Positions of bridges follow the written chain, without caps; N, C: chain ends. Non-standard residues stand in square brackets, D forms with d. Residues, ends and D or L forms follow the SMILES beside them. ξ: configuration not given here. *: point of attachment. X3 = C[C@@H](Oc1ccc([C@H](N[*:1])C(=O)[*:2])cc1)[C@]1(/C=C\C(=O)[*:3])CO1; d(aIle) = CC[C@H](C)[C@@H](N)C(=O)O; X2 = CC(C)[C@@H](O)C(C)C(=O)*; ξNMeF = CNC(Cc1ccccc1)C(=O)O; ξT = CC(O)C(N)C(=O)O; ξS = NC(CO)C(=O)O

In assay [1] the test system is Zika virus NS2B-NS3 protease (linked construct). The experiment in a line: Primary screen NINDS Rhodamine qHTS for Zika virus inhibitors (AID 1347160). The conditions noted are these: purified NS2B-NS3 protease, Rhodamine110 substrate fluorescence; series mostly up to 112 µM. The procedure, abridged:
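Each compound, titrated, sat 15 min with 25 nM linked protease before 1.5 microM Rhodamine110 substrate went in. Fluorescence gain over the next 15 min, in pH 8.0 Tris with Tween 20, gave Hill-fitted curves.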
A general note: qHTS replaces the single test concentration by a dilution series.

Assay [2] in a line: Panc-1005 Cancer Cell Toxicity qHTS against the NCATS CANVASS Library (AID 1347349). The following applies: Panc-1005 viability, CellTiter-Glo luminescence, 72 h; series mostly up to 38.3 µM. Put shortly: (§1)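 Following a 4 h pre-incubation of 1000 seeded cells, compounds were pinned in an 11-pnt dilution series and left for 72 h; viability then came from CellTiter-Glo.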
The nature of assay [3]: UWB1.289-WTBRCA1 Cancer Cell Toxicity qHTS against the NCATS CANVASS Library (AID 1347354). The following applies: UWB1.289-WTBRCA1 viability, CellTiter-Glo luminescence, 72 h; series mostly up to 38.3 µM. Put shortly:
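Toxicity was measured as CellTiter-Glo luminescence after 72 h exposure to an 11-point compound series. Compound was added to 1000 cells/well 4 h after seeding.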

Assay [4] is described as follows: UWB1.289 Cancer Cell Toxicity qHTS against the NCATS CANVASS Library (AID 1347347). The conditions noted are these: UWB1.289 viability, CellTiter-Glo luminescence, 72 h; series mostly up to 38.3 µM. The procedure, abridged: as §1
Assay [5] can be described thus: qHTS for Antimalaria activity screened against the NCATS CANVASS Library (AID 1347380). The conditions noted are these: P. falciparum Dd2 growth, SYBR Green fluorescence, 72 h; series mostly up to 28.7 µM. Put shortly: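 SYBR Green fluorescence at 485/535 nm was read 18 hr after lysis. This followed a 72 hr incubation at 37C in 5% O2, 5% CO2 of Dd2-infected erythrocytes (0.3% parasitemia, 2.5% final hematocrit) with compounds titrated over 11 concentrations.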

A short description of assay [6]: OV-SAHO Cancer Cell Toxicity qHTS against the NCATS CANVASS Library (AID 1347348). The conditions noted are these: OV-SAHO viability, CellTiter-Glo luminescence, 72 h; series mostly up to 38.3 µM. Put shortly: as §1
Assay [7] addresses Glucocorticoid receptor (Homo sapiens) (UniProt P04150). The experiment in a line: GR-GFP Redistribution (AID 450;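 active means compounds whose dose series gives a full or clear partial fitted curve of increased nuclear translocation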). The conditions noted are these: U2OS GR-GFP nuclear translocation, laser cytometry, 2 h.
Assay [8] has the same target. Description: GR-EFC Redistribution (AID 451; calls by dose curve). The following applies: CHO-K1 GR-EFC translocation, beta-gal luminescence, 2 h. Put shortly: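 CHO-K1 cells expressing nuclear EA and GR-ED fragments of b-gal; compounds titrated up to 46 uM final, 2 h at 37 C. GR nuclear translocation read as complemented b-gal luminescence after 1 h RT detection.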
For assay [9], the target named is Mitogen-activated protein kinase 10 (Mus musculus) (UniProt Q61831). The experiment in a line: JNK3 AlphaScreen Assay (AID 530; active means well fitted curve in either direction with a large enough effect, not every such curve was filed as active). The following applies: JNK3 lysate, c-Jun phosphorylation; series mostly up to 57.1 µM. The procedure, abridged:
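Activity was read by AlphaScreen after JNK3-containing HepG2 lysate (cytokine pre-activated) phosphorylated biotinylated GST-cJun with 10 uM ATP at room temperature. Phospho-Ser73 cJun antibody with Protein-A acceptor beads provided detection.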

Assay [10] concerns the target 3',5'-cyclic-AMP phosphodiesterase 4B (Homo sapiens) (UniProt Q07343). Description: qHTS Assay for Inhibitors of PDE-IV (AID 607; active means well fitted activation curve with a large enough effect in the main read-out, with a control signal flat, not every such curve was filed as active). The conditions noted are these: HEK293 ACTOne CNG channel cells, membrane potential fluorescence; series mostly up to 22.9 µM. The procedure, abridged:
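HEK293 ACTOne cells with CNG channel (1000/well), endogenous PDE4; membrane potential dye, compounds up to 22.9 uM final. Fluorescence Ex 535/Em 590; RO 20-1724 (100 uM final) as reference.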

The test system of assay [11] is Zika virus NS2B-NS3 protease (linked). The experiment in a line: 384 well plate NINDS AMC confirmatory qHTS for Zika virus inhibitors (AID 1347163). The following applies: Recombinant NS2B-NS3 protease, Ac-VKTGKR-AMC fluorescence; series mostly up to 100 µM. The procedure, abridged: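 Fluorescence at 355/460 nm was read after 25 minutes of cleavage of 30 microM Ac-VKTGKR-AMC at room temperature, in the dark. Before substrate addition, compounds (up to 1 mM final) sat ~15 minutes with 5, 30 or 60 nM linked protease. Signals were normalized to no-enzyme and no-inhibitor wells.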

Assay [12] can be described thus: Cytotoxicity counterscreen for inhibitors of SARS-CoV-2 cell entry (AID 1645845; calls by dose curve). The following applies: cell viability (SARS-CoV-2 entry assay cells); outcome: at 57.1 µM (top of the series) unless noted; series mostly up to 57.1 µM. Put shortly:
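Counterscreen run in the same HEK293-ACE2 line as the pseudotyped-particle entry assay, without particles. Viability after 48 h at 37 C was read as ATP luminescence, scaled between cell-containing and cell-free wells.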

Assay [13] in a line: Primary qHTS to identify inhibitors of SARS-CoV-2 cell entry (AID 1645846; calls by dose curve). The following applies: SARS-CoV-2 pseudovirus cell entry assay, luminescence; activity change, negative = inhibition: at 57.1 µM (top of the series) unless noted; outcome: at 57.1 µM (top of the series) unless noted. The procedure, abridged:
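Data are normalized to wells receiving SARS-CoV-2-S pseudoparticles and those given bald particles. Entry signal was luciferase luminescence in stable hACE2 Expi293F cells, 48 hr post-infection, after 1 hr compound pretreatment.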

Assay [14] can be described thus: Primary qHTS for inhibitors of nuclear receptor binding SET domain protein 2 (NSD2) in an isogenic RCH-ACV NSD2 p.E1099K mutant (9B) (AID 1645876). The following applies: RCH-ACV NSD2 E1099K (9B) viability, CellTiter-Glo, 72 h; series mostly up to 44.9 µM.
Assay [15] can be described thus: Primary qHTS for inhibitors of nuclear receptor binding SET domain protein 2 (NSD2) in an RCH-ACV wild type WT cells (2C) (AID 1645877). The following applies: RCH-ACV NSD2 WT (2C) viability, CellTiter-Glo, 72 h; series mostly up to 44.9 µM.
In assay [16] the target is Glutathione peroxidase 1 (Homo sapiens) (UniProt P07203). Description: Primary qHTS Assay for Inhibitors of Recombinant Selenoprotein Glutathione Peroxidase 1 (GPX1) (AID 1845191). The conditions noted are these: recombinant GPX1, GR-coupled NADPH fluorescence, 15 min; series mostly up to 48.8 µM. The procedure, abridged: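 GR-coupled readout: NADPH consumption tracked by fluorescence, ex 340/em 450 nm, at t=0 and after 15 min at RT. Final mix 10 nM GPX1, 1 mM GSH, 0.5 mM CHP, 0.5 mM NADPH, 100 nM GR, 0.01% BSA, following 30 min enzyme–compound preincubation.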
Sequence of Glutathione peroxidase 1 (Homo sapiens) (P07203 whole entry, looked up): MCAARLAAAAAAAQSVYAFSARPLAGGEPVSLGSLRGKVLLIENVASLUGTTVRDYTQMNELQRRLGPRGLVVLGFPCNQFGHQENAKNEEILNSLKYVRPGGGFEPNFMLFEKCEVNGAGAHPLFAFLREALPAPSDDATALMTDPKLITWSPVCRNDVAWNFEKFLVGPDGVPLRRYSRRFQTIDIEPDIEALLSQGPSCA

Sequence of Glucocorticoid receptor (Homo sapiens) (P04150 whole entry, looked up, the tested form may be a part): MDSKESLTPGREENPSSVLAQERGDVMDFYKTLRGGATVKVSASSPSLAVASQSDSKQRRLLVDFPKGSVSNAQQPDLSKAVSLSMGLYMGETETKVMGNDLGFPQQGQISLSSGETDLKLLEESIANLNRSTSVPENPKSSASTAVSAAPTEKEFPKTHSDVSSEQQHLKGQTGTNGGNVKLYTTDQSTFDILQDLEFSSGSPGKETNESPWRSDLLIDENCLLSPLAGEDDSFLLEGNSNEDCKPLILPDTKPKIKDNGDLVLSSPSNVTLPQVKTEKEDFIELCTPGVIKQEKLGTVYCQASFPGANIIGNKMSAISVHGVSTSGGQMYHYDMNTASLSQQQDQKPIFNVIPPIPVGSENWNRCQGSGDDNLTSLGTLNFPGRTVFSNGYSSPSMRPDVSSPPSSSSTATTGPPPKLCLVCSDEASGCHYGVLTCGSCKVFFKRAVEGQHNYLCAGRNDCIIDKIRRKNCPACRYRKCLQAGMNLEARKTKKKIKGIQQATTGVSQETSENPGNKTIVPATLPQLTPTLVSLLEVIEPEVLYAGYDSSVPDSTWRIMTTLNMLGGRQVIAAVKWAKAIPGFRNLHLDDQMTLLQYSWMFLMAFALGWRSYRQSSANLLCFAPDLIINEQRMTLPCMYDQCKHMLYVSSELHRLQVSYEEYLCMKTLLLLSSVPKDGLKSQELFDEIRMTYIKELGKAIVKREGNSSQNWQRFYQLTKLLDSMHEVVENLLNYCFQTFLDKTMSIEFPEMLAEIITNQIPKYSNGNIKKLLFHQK
Sequence of 3',5'-cyclic-AMP phosphodiesterase 4B (Homo sapiens) (Q07343 whole entry, looked up): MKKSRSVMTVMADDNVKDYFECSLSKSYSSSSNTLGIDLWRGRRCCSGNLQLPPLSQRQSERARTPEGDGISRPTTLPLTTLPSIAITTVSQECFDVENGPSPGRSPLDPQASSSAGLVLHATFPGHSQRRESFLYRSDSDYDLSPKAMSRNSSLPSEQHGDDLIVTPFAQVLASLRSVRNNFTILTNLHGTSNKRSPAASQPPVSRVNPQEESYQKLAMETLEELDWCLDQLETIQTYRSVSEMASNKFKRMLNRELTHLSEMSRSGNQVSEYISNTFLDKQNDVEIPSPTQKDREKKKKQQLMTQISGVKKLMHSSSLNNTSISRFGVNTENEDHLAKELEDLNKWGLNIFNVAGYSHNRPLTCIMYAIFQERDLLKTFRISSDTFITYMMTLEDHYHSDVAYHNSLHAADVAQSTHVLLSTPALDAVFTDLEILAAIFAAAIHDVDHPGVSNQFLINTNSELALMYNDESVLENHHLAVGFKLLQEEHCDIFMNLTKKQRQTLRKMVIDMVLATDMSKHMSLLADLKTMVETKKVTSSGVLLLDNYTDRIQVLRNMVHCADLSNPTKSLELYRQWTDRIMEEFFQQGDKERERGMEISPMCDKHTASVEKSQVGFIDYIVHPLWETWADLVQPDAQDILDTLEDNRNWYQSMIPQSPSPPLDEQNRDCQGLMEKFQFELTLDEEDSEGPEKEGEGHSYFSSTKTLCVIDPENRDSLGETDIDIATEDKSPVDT

On to `C=C[C@H]1CN2CCc3c([nH]c4cccc(OC)c34)[C@@H]2C[C@@H]1/C(=C\OC)C(=O)OC`, for which the Potency entry in [1], in assay [2] and in [3] was “inactive” in each case.

Take `C[C@]12CC(O)C3[C@@H](CC[C@@H]4C[C@@H](O)CC[C@]34CO)[C@@]1(O)CC[C@@H]2C1=CC(=O)OC1` (some centres undefined): the Potency in assay [4] is 4200 nM (active). In [5], the Potency result is “inactive”.

`CC[C@H](C)[C@H]1NC(=O)[C@@H](NC(=O)C(C)[C@H](O)C(C)C)[C@@H](C)OC(=O)C2COC(=O)CNC(=O)/C=C\[C@]3(CO3)[C@@H](C)Oc3ccc(cc3)[C@H](NC1=O)C(=O)N(C)C(Cc1ccccc1)C(=O)NC(C(C)O)C(=O)N2` (some centres undefined) (X2-T[d(aIle)][X3][ξNMeF][ξT][ξS]; ester 1-C; linker 3-6 via G): the Potency result in [6], in assay [2] and in assay [3] was “inactive” in each case.

In the case of `C[C@]12CCC3[C@@H](CC[C@@H]4C[C@@H](O)CC[C@]34CO)[C@@]1(O)CC[C@@H]2C1=CC(=O)OC1` (some centres undefined), the Potency in [4] was 1180 nM (active); in assay [6], 2360 nM (active). Besides, the Potency entry in assay [5] was “inactive”.

In the case of `CO[C@H]1[C@H](O[C@H]2CC[C@]3(C=O)[C@H]4CC[C@]5(C)[C@@H](C6=CC(=O)OC6)CC[C@]5(O)[C@@H]4CC[C@]3(O)C2)O[C@H](C)[C@H](O)[C@@H]1OC`, the Potency entry in assay [5] is “inactive”.

`C/C=C1/CN2CC[C@@]34c5ccccc5N(C)[C@@H]3[C@@H]2C[C@@H]1[C@H]4C(=O)OC`: the Potency result in assay [6], in assay [3] and in assay [5] was “inactive” in each case.

For `CO[C@@H](/C=C/CC/C=C/C(=O)O)[C@@H](O)[C@H](C)/C=C(\C)[C@H](O)[C@H](C)C(=O)CCCC1CC(=O)NC(=O)C1`, the Potency entry in assay [4], in assay [6], in assay [2] and in [3] was “inactive” each time.

For `CN(C)[C@@H]1C(=O)C(C(N)=O)=C(O)[C@]2(O)C(=O)C3=C(O)c4c(O)cccc4[C@@](C)(O)[C@@H]3C[C@@H]12`, the Potency in assay [7] and in assay [8] was > 46000 nM (inactive) throughout. Further, the outcome in [9] was inactive. In addition, the Potency result in assay [10] and in [11] was “inactive” in each case.

As to `CO/C1=C/C(C)=C\[C@@H](C)[C@@H](O)[C@@H](C)C/C(C)=C\C=C/[C@H](OC)[C@@H]([C@@H](C)[C@@H](O)[C@H](C)[C@@]2(O)C[C@@H](O)[C@H](C)[C@@H](C(C)C)O2)OC1=O`, the Potency was 1580 nM (active) in [12], 1580 nM (active) in assay [13], 49.4 nM (active) in assay [14] and 39.3 nM (active) in assay [15]. For the same compound, the Potency entry in assay [16] was “inactive”.

Consider `CC(C)(NC(=O)O[C@@H]1CN2CCC1CC2)c1csc(-c2ccc(F)cc2)n1`, for which the Potency entry in assay [12] and in assay [16] was “inactive” each time.

With `N#CC(O[C@@H]1O[C@H](CO[C@@H]2O[C@H](CO)[C@@H](O)[C@H](O)[C@H]2O)[C@@H](O)[C@H](O)[C@H]1O)c1ccccc1` (some centres undefined), the Potency entry in [12], in assay [14], in assay [15] and in [16] was “inactive” throughout.

On to `COc1cc(C)[nH]c(=O)c1CNC(=O)c1c(C)n([C@H](C)C2CCN(CC(F)(F)F)CC2)c2ccccc12`, for which the Potency result in assay [12], in [15] and in assay [16] was “inactive” in each case. In assay [13], this compound came in with an activity change, negative = inhibition of 4.42%.
